The values that follow come from ChEMBL document CHEMBL2218924, “A broad activity screen in support of a chemogenomic map for kinase signalling research and drug discovery” (Biochem J, 2013).

For the first experiment, the target named is Serine/threonine-protein kinase PLK2 (Homo sapiens) (UniProt Q9NYY3). To be noted: at 1 µM.
Chain of Serine/threonine-protein kinase PLK2 (Homo sapiens) (Q9NYY3 whole entry, looked up): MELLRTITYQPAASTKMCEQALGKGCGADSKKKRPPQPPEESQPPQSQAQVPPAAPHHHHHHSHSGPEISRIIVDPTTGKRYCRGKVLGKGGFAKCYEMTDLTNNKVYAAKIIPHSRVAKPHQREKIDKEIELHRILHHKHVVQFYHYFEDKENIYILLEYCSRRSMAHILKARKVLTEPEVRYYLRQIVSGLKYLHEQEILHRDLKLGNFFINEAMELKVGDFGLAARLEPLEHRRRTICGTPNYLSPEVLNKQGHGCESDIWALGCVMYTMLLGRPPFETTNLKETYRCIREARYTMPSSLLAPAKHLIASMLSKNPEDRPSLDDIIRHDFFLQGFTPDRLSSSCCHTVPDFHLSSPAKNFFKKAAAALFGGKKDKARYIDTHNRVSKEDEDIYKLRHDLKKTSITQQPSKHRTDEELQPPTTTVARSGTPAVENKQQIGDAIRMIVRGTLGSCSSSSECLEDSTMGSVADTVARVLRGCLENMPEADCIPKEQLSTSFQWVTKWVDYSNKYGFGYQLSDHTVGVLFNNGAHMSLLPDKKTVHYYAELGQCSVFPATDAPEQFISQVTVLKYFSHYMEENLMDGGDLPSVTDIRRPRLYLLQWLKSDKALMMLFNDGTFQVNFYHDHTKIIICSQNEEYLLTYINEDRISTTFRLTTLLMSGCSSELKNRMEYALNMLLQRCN
As a reminder, the residual activity is the signal under treatment as a percentage of the control signal. `NC(=O)c1ccc(-c2nc(-c3ccc4c(c3)OCCO4)c(-c3ccccn3)[nH]2)cc1`: the residual activity worked out at 93%.
Same read-out and setting: to `O=C(NC(NC(=S)Nc1ccc(F)c([N+](=O)[O-])c1)C(Cl)(Cl)Cl)C(c1ccccc1)c1ccccc1` (configuration not stated) belongs 90%.
For the compound `O=C(CCCc1ccc(-c2ccccc2F)cc1)Nc1ccc(O)cc1`, the residual activity was 109%.
Regarding `O=C1Nc2ccccc2/C1=C\c1c(Cl)[nH]c2ccccc12`, the residual activity came to 99%.
With `O=C1C(Cl)=C(N2C(=O)CCC2=O)C(=O)c2ccccc21`, the residual activity is 100%.
Regarding `N#C/C(=C1/Nc2ccccc2S1)c1ccnc(NCCc2cccnc2)n1`, the residual activity came out at 97%.
Take `COc1cc2nccc(Oc3ccc(NC(=O)Nc4cc(C)on4)c(Cl)c3)c2cc1OC`: the residual activity came to 105%.
Turning to `COc1cc2ncnc(Nc3cccc(Cl)c3)c2cc1OC`, the residual activity amounted to 109%.
On to `O=C1Cc2c([nH]c3ccc(Br)cc23)-c2ccccc2N1`, for which the residual activity stood at 99%.

The next experiment shares this target. Particulars: at 10 µM.
For the compound `NC(=O)c1ccc(-c2nc(-c3ccc4c(c3)OCCO4)c(-c3ccccn3)[nH]2)cc1`, the residual activity came out at 100%.
As for `O=C(NC(NC(=S)Nc1ccc(F)c([N+](=O)[O-])c1)C(Cl)(Cl)Cl)C(c1ccccc1)c1ccccc1` (configuration not stated), the residual activity came out at 87%.
With `Nc1ncnc2c1cnn2-c1ccccc1`, the residual activity is 97%.
For the compound `O=C(CCCc1ccc(-c2ccccc2F)cc1)Nc1ccc(O)cc1`, the residual activity turned out to be 106%.
On to `O=C1Nc2ccccc2/C1=C\c1c(Cl)[nH]c2ccccc12`, for which the residual activity was 80%.
Consider `O=C1C(Cl)=C(N2C(=O)CCC2=O)C(=O)c2ccccc21`, for which the residual activity amounted to 90%.
The same measure, in the same setting: to `Oc1cccc(-c2nc(N3CCOCC3)c3oc4ncccc4c3n2)c1` belongs 98%; to `N#C/C(=C1/Nc2ccccc2S1)c1ccnc(NCCc2cccnc2)n1`, 71%; to `COc1cc2nccc(Oc3ccc(NC(=O)Nc4cc(C)on4)c(Cl)c3)c2cc1OC`, 98%.
Same read-out and setting: to `COc1cc2ncnc(Nc3cccc(Cl)c3)c2cc1OC` belongs 82%.
As to `O=C1Cc2c([nH]c3ccc(Br)cc23)-c2ccccc2N1`, the residual activity was determined as 91%.

For another experiment, the target named is Tyrosine-protein kinase SYK (Homo sapiens) (UniProt P43405). Particulars: at 1 µM.
As to `O=c1c(-c2ccc(F)cc2)c(-c2ccncc2)[nH]n1-c1ccc(Cl)cc1`, the residual activity amounted to 41%.
`COc1ccc(COc2ccc(Cc3cnc(N)nc3N)cc2OC)cc1`: the residual activity stood at 118%.
As to `Cn1c2ccccc2c2c3c(c4c5ccccc5n(CCC#N)c4c21)CNC3=O`, the residual activity is 3%.
For `c1ccc(-c2cnc(Nc3ccc(OCCN4CCCC4)cc3)s2)cc1`, the residual activity was determined as 129%.
As to `NCCNc1ncc(C(N)=O)c(Nc2cccc(C(F)(F)F)c2)n1`, the residual activity stood at 6%.
As for `CN(C)S(=O)(=O)c1ccc2c(c1)/C(=C/c1cc3c([nH]1)CCCC3)C(=O)N2`, the residual activity is 97%.
Regarding `O=C(CCCc1ccc(-c2ccccc2F)cc1)Nc1ccc(O)cc1`, the residual activity is 100%.
As for `COc1ccc(-c2cnc3c(-c4ccsc4)cnn3c2)cc1`, the residual activity was 127%.
Turning to `O=C1C(Cl)=C(N2C(=O)CCC2=O)C(=O)c2ccccc21`, the residual activity worked out at 100%.
Take `Oc1cccc(-c2nc(N3CCOCC3)c3oc4ncccc4c3n2)c1`: the residual activity was determined as 131%.
Turning to `CC(C)N(CCC(=O)c1ccc2ccccc2c1)Cc1ccccc1`, the residual activity was 127%.
For `O=C1NC(=O)C(c2cn(CCCn3ccnc3)c3ccccc23)=C1Nc1ccccc1`, the residual activity amounted to 105%.
On the same count and under the same terms, to `COc1cc2ncnc(Nc3cccc(Cl)c3)c2cc1OC` belongs 121%; to `O=C1Cc2c([nH]c3ccc(Br)cc23)-c2ccccc2N1`, 72%.
Regarding `O=C1NC(=O)C(c2cn(CCCO)c3ncccc23)=C1c1cnccn1`, the residual activity is 93%.
With `O=C(c1ccccc1)c1ccc(N2CCOCC2)cc1O`, the residual activity is 124%.
For `O=C(Nc1nc2ccccc2n1CCN1CCOCC1)c1cccc([N+](=O)[O-])c1`, the residual activity came out at 123%.
